Results on 16 molecules are retold here after PubChem BioAssay AID1649 (The Scripps Research Institute Molecular Screening Center, 2009).

The other results are listed elsewhere or left out. Unmarked numbers belong to inactive results. Calls of active or inactive are those of the source. No stated cut-off is given here; in the data, active means activation above about 33%; inactive means the rest.

A short description of this experiment: NPY-Y2 potentiators or agonists, counter-screen for NPY-Y1 potentiator project, cell-based, fluorescence (AID 1649). The settings on record: HEK293-CNG cells, membrane-potential fluorescence (FLIPR), 1536-well; at 3.6 µM; hits give high values. Background: A counterscreen serves to expose hits that act by an unwanted route or on another target.
With `CN1C(=O)c2ccccc2C(C(=O)NCCCN2CCCC2)C1c1c[nH]c2ccccc12` (stereo unspecified), the activation was -3.74%. On to `CC1=C/C(=N\OS(=O)(=O)c2ccccc2)C=CC1=O`, for which the activation was 35.6% (active).

Take `N#Cc1ccc(C(=O)Nc2nc(-c3cccs3)c(C(=O)C(F)(F)F)s2)cc1`: the activation is -11.7%. `COCCn1nnnc1C(c1ccccc1Cl)N1CCN(c2ccccc2OC)CC1` (stereo unspecified): the activation was -5.69%.

Consider `CC(=O)c1ccc(NC(=O)C2CC(=O)Nc3nc4ccccc4n32)cc1` (stereo unspecified), for which the activation is 22.9%. Take `Cc1cccc(OCC(O)CN2CCN(CCN3C(=O)c4cccc5cccc(c45)C3=O)CC2)c1C` (stereo unspecified): the activation was 49.7% (active). `COC(=O)c1ccc(NC(=O)CN(c2ccc(C)cc2)S(=O)(=O)c2c(C)n[nH]c2C)cc1`: the activation is 27.7%. With `O=[N+]([O-])c1cc(Cl)cc(/C=N/NC(=S)Nc2cc(S(=O)(=O)N3CCOCC3)ccc2Cl)c1O` the figure was 64.8% (active); with `O=C1/C(=C/c2coc3ccc(O)cc3c2=O)SC(=S)N1c1ccccc1`, 17.4%. As for `O=C(Nc1ccc2c(c1)CCC2)c1cccc(S(=O)(=O)Nc2ccccc2Cl)c1`, the activation was -2.29%. Take `CSc1nc(-c2ccco2)nn1C(=O)c1ccccc1Cl`: the activation was 18.9%. With `CCn1c2ccccc2c2cc(NC(=O)Nc3ccc([N+](=O)[O-])cc3C)ccc21`, the activation was 20.9%. Take `Cc1ccccc1NCC(=O)N/N=C\c1ccc([N+](=O)[O-])s1`: the activation was 26.6%. Turning to `COC(=O)c1sc(-c2ccc(C(C)(C)C)cc2)cc1NC(=O)/C=C/C(=O)O`, the activation is 26.2%.

On to `O=C(c1cccs1)N1CCN(C(=O)N2CCOCC2)CC1`, for which the activation is -5.13%. In the case of `O=C(Nc1ccccc1C(F)(F)F)c1cc(-c2ccc(O)cc2)on1`, the activation is -13.4%.
